From PubChem BioAssay AID624296 (National Center for Advancing Translational Sciences (NCATS), 2012)
About 9,900 (2.8%) of roughly 350,000 compounds were called active. Not shown: some 15% with an inconclusive outcome. The sample as a whole holds a higher share of actives than the screen did. A number with no mark means an inactive call. Calls follow the shape of the dose curve; as a rule, active = well fitted activation curve with a large enough effect; inconclusive = small, poorly fitted or top-dose-only effect; inactive = no such curve, though single readings can be large or run the other way.

experiment: A quantitative high throughput screen for small molecules that induce DNA re-replication in MCF 10a normal breast cells.; also: nearly all actives have a fitted effect of over 50% in size; as to activity, positive = re-replication: % of control where 0% means no effect; settings: MCF 10A DNA re-replication, Hoechst nuclear intensity, 48 h; series mostly up to 46.1 µM; activity, positive = re-replication: at the top concentration
From the text: H Molecular Libraries Probe Production Network [MLPCN]
NIH Chemical Genomics Center [NCGC]
Assay Provider: Melvin DePamphilis, NICHD, NIH
Eukaryotic cells normally restrict genome duplication to once per cell division. When this process is aberrant, DNA re-replication occurs when cells reinitiate DNA replication before the first round of replication is complete. DNA re-replication induces the DNA damage response, arrests cell proliferation, and triggers apoptosis. The cell cycle components cyclin A, Cdt-1, Cdc6 and geminin are critical regulators of this process and their misregulation results in DNA re-replication in normal and cancer cells. To identify compounds that induce re-replication in normal cells, an image-based assay was used to measure DNA content of nuclei, as detected by the fluorescent DNA binding dye, Hoechst. Cell nuclei were imaged by a fluorescence scanning plate imager and compounds that induce DNA re-replication were identified by the increase of nuclei with elevated fluorescence intensity
For screening, 250 cells in 5 uL/well were dispensed into black clear 1536-well plates (Aurora) using a solenoid-based dispenser. Following transfer of 23 nL compound or DMSO vehicle by a pin tool, the plates were incubated 48 hr at 37 C and 5% CO2. After addition of 1 uL/well Hoescht stain, the plates were incubated 40 min at 37 C, 5% CO2 and total intensity of fluorescent objects (nuclei) were enumerated by an Acumen Explorer Ex3 (TTP LabTech) fluorescence scanning plate imager (405 nm excitation, 500-530 nm emission).
Keywords: NIH Roadmap, MLPCN, MLI, MLSMR, qHTS, NCGC, DNA replication, cancer
Potency is read from the fitted curve at half-maximal effect.

Row | Compound | activity, positive = re-replication [%] | Potency
1 | COc1ccc(Nc2oc(-c3ccccc3Cl)nc2C#N)cc1 | – | 2.59 µM (active)
2 | CCc1ccc(C(=O)C(C)OC(=O)CN2C(=O)NC3(CCCC3)C2=O)cc1 (centres undefined) | 5.71 | –
3 | Cc1ccc(C(=O)CN2C(=O)NC3(CCOc4ccccc43)C2=O)s1 (centres undefined) | -9.64 | –
4 | CC(=O)c1cccc(-c2ccc(CN3C(CC(C)C)C(=O)N(Cc4cn(CC5CCCCC5)nn4)CCS3(=O)=O)cc2)c1 (centres undefined) | 24.9 | –
5 | Cc1cc(CO)nn1-c1ccc([N+](=O)[O-])cc1 | -1.81 | –
6 | Cc1cc(C)n(-c2nnc(N3CCN(c4ccccc4)CC3)nn2)n1 | 1.27 | –
7 | COc1ccccc1CNC(=O)COC(=O)c1cccs1 | -5.75 | –
8 | CCC1(C)Cc2c(sc3nc(SC)nc(N)c23)CO1 (centres undefined) | -0.174 | –
9 | O=C(OC12CC3CC(CC(C3)C1)C2)c1ccc(NCc2cc(O)ccc2O)cc1 | 6.95 | –
10 | O=C(c1ccc(Cl)cc1)c1ccc(OCC(O)CN2CCCCC2)cc1 (centres undefined) | – | 5.01 µM (active)
11 | NNC(=O)c1oc2nc(-c3ccccc3)cc(-c3ccco3)c2c1N | – | 20.6 µM (active)
12 | Cc1ccc(Cn2c(C)c3cnn(CC(=O)NCCN4CCOCC4)c(=O)c3c2C)cc1 | -2.54 | –
13 | Cc1ccc(SCC(=O)N2CCN(c3ccc(F)cc3)CC2)cc1 | -25.2 | –
14 | CC(=O)c1ccc(NC(=O)c2sc3nc4n(c(=O)c3c2C)CCCCC4)cc1 | 13.7 | –
15 | COc1cc2c(cc1OC)C1C(=O)c3cc(OS(C)(=O)=O)c(OC)cc3C1N(C)C2=O (centres undefined) | 11.8 | –
16 | CCC(=O)N1CCc2cc(S(=O)(=O)NC(C(=O)N3CCc4ccccc4C3)C(C)C)ccc21 (centres undefined) | 0.327 | –
17 | Cc1ccc(N(NC(=O)C(C)(C)O)C(=O)c2ccccc2)cc1C | -12.8 | –
18 | Cc1cc(-c2cccs2)nc(-n2cccc2)n1 | -0.327 | –
19 | CCN1CCN(CCNC(=O)c2ccc(/C=C3/Sc4ccccc4N(Cc4cccc(C)c4)C3=O)cc2)CC1 | – | 6.51 µM (active)
20 | COc1cc(/C=N/NC(=O)Cc2ccccc2)cc(OC)c1OC | 4.38 | –
21 | Cc1c(NC(=O)C(C)OC(=O)c2ccccc2O)c(=O)n(-c2ccccc2)n1C (centres undefined) | -8.76 | –
22 | CC1CCCC(NC(=O)c2cc(-c3ccncc3)nc3ccccc23)C1C (centres undefined) | 182 | –
23 | Cc1cccc(C)c1NC(=O)C(c1ccccc1)N1CC(=O)Nc2ccccc21 (centres undefined) | 0.962 | –
24 | Fc1ccccc1COc1ccccc1CNCc1ccncc1 | – | 3.26 µM (active)
25 | Cc1cc(C(=O)COc2ccccc2Cl)c(C)n1C1CC1 | 13.9 | –

Row | Compound | activity, positive = re-replication [%] | Potency
26 | O=C(COC(=O)COc1cccc(F)c1)NCC1CCCCC1 | 4.24 | –
27 | CCOC(=O)CSc1nnc(NC(=O)c2cccc(S(=O)(=O)N3CCCC3)c2)s1 | 1.71 | –
28 | CC(=NNC(=O)c1ccncc1)c1ccc(Cl)c(Cl)c1 | -0.649 | –
29 | CCN(CC)S(=O)(=O)c1ccc(NC(=O)CN(c2cccc(F)c2)S(C)(=O)=O)cc1 | 14.2 | –
30 | CC(C)(C)Nc1c(-c2cccs2)nc2ccccn12 | 2.19 | –
31 | CCC(CO)Oc1cc(NC(=O)c2cccc3ccccc23)c2ncn(C(C)C)c2c1 (centres undefined) | -2.74 | –
32 | O=C(Nc1cccc(S(=O)(=O)N2CCCC2)c1)c1cncc(Br)c1 | -0.825 | –
33 | CNC[C@H]1Oc2c(NC(=O)C3CCCCC3)cccc2C(=O)N([C@H](C)CO)C[C@@H]1C | -2.79 | –
34 | O=Cc1c(Nc2ccccc2Cl)nc2ccccn2c1=O | 12.2 | –
35 | CCN(CC)S(=O)(=O)c1ccc(OC)c(NC(=O)CCc2c(C)noc2C)c1 | -0.0933 | –
36 | CCS(=O)(=O)C1=NSC2=NC(=O)/C(=C\c3cc(C)n(-c4cccc(OC)c4)c3C)C(=N)N21 | – | 5.8 µM (active)
37 | C[C@H]1CN([C@@H](C)CO)C(=O)Cc2cc(NC(=O)Cc3ccccc3)ccc2O[C@H]1CN(C)S(=O)(=O)c1cccs1 | 5.07 | –
38 | O=C(OCC(=O)N1CCCCC1)c1ccc(OC(F)(F)F)cc1 | 1.12 | –
39 | COc1ccc(/C=C/C(=O)OCC(=O)N2CCN(S(=O)(=O)c3ccc(C)cc3C)CC2)cc1OC | 8.11 | –
40 | Cc1cccc(COc2ccccc2/C=N/Nc2ccc([N+](=O)[O-])cc2)c1 | – | 10.3 µM (active)
41 | COc1cccc2sc(N(CCCN(C)C)C(=O)CCS(=O)(=O)c3ccccc3)nc12 | – | 6.51 µM (active)
42 | COc1ccc(-c2nnc(-c3ccc4ccccc4c3)o2)cc1 | 1.89 | –
43 | CCCCNCCS(=O)(=O)NCc1ccccc1 | 6.56 | –
44 | COc1ccc(/C=N/Nc2nc3ccccc3c(=O)[nH]2)cc1 | 0.203 | –
45 | CCOC(=O)[C@H]1[C@H]2COc3ccc(C)cc3[C@@H]2N2C(=O)CN(Cc3ccc(F)cc3)C(=O)[C@@]12C | -2.25 | –
46 | O=C(Nc1ccccc1-c1ccccc1)c1cccs1 | -3.72 | –
47 | O=C(/C=C/c1ccccc1)N/C(=C/c1ccccc1)C(=O)Nc1ccccc1O | 0.812 | –
48 | Nc1ncnc2c1ncn2[C@@H]1O[C@H](CNCc2cccn2-c2nccs2)[C@@H](O)[C@H]1O | -30.7 | –
49 | O=C(NCCN1CCOCC1)c1ccc(/C=C2\Sc3ccccc3N(Cc3ccc(F)cc3)C2=O)cc1 | – | 18.4 µM (active)
